Bioassay records: PubChem BioAssay, National Center for Advancing Translational Sciences (NCATS)
Luciferase inh – Firefly luciferase inhibition profiling of diverse chemical library using quantitative high-throughput screening. 76,000 tested, 2.5% active. Potency, µM (doses to about 115 µM), actives largely listed as inhibitors. purified P. pyralis luciferase, luminescence, biochemical. Luciferin 4-monooxygenase (Photinus pyralis), P08659; note: nearly all actives have a fitted effect of over 65% in size
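Inhibitors were tested against purified firefly luciferase in a biochemical, low-substrate format (both substrates at 10uM) and luminescence measured with a CCD imager.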
GPT2 inh – Primary qHTS assay for inhibitors of Glutamate pyruvate transaminase 2 (GPT2); Alanine aminotransferase 2 (Homo sapiens), Q8TD30; Recombinant GPT2, coupled pyruvate oxidase/HRP Amplex Red fluorescence; Potency, µM (top dose mostly 57.7 µM), actives largely listed as inhibitors; 100,000 tested, 0.25% active; AID 1671188, 2021; note: nearly all actives have a fitted effect of over 60% in size
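GPT2 10ng/uL, a-KG 250uM, L-Ala 2mM, HEPES pH7.5 + 0.0001% Tween; 30 min RT. Then Amplex mix (PO/HRP/ThPP), 30 min RT dark, fluorescence. AOA 50uM used as positive control.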
HEK293 tox – Cytotoxic Profiling in HEK 293 Cell Line of Diverse Libraries Using Quantitative High-Throughput Screening; HEK 293 viability, ATP luminescence (CellTiter-Glo), 48-72 h; Potency, µM (titrated, usually from 115 µM), actives largely listed as inhibitors; 94,000 tested, 6.6% active; note: nearly all actives have a fitted effect of over 60% in size
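qHTS cytotoxicity; HEK 293, 250 cells/well; compound pinned; 48 or 72 hr, 37 degree Celsius, 5% CO2, 95% humidity; CellTiter-Glo, 10 min RT; luminescence (ATP).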
NPR1 antag – Natriuretic polypeptide receptor (hNpr1) antagonism - Primary qHTS | 76,000 tested, 1.6% active | Atrial natriuretic peptide receptor 1 (Homo sapiens), P16066 | HEK293 hNpr1 GloSensor cGMP, ANP-stimulated luminescence | Potency, µM (series often up to 46.3 µM), usual class: inhibitors; calls by dose curve; note: nearly all actives have a fitted effect of over 60% in size
Target sequence (P16066 whole entry, looked up): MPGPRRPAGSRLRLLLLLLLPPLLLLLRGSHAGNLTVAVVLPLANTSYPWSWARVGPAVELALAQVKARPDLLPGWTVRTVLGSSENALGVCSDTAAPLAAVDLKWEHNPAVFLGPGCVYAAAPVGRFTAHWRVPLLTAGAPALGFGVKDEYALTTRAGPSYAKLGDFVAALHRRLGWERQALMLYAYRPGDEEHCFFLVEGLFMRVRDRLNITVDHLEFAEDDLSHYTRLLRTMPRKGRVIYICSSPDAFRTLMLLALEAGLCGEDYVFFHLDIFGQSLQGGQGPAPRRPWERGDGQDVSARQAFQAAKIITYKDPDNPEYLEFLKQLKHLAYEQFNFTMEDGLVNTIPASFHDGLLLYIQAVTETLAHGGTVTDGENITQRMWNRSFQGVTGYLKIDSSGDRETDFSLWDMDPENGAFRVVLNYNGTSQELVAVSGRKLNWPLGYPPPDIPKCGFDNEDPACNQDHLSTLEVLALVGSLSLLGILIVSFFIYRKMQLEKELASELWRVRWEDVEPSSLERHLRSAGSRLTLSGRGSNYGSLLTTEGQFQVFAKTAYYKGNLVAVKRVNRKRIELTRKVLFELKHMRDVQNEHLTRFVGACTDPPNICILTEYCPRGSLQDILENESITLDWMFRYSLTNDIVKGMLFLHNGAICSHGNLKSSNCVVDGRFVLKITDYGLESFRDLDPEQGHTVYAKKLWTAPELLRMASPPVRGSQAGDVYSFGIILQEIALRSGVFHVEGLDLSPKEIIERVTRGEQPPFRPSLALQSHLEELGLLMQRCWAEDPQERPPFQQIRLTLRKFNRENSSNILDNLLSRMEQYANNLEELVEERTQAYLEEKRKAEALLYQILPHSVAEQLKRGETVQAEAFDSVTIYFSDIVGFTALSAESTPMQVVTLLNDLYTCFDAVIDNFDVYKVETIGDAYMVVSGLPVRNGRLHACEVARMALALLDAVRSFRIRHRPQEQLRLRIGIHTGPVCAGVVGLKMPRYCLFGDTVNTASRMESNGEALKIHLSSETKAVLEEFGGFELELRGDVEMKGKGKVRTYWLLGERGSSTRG
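Compound pre-incubated 30 min at room temperature on GloSensor-loaded HEK293 cells stably carrying hNpr1 and the pGS-40F cGMP biosensor. Stimulation uses hNppA at 0.1 nM final; luminescence is taken at baseline and 20 min post-agonist.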
NIH3T3 tox – Cytotoxic Profiling in NIH 3T3 Cell Line of Diverse Libraries Using Quantitative High-Throughput Screening; 94,000 tested, 4.3% active; NIH 3T3 viability, CellTiter-Glo ATP luminescence, 48-72 h; Potency, µM (series often up to 96.7 µM), actives largely listed as inhibitors; note: nearly all actives have a fitted effect of over 55% in size
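Cytotoxicity was measured by CellTiter-Glo ATP luminescence after 48 or 72 h compound exposure at 37 °C. Mouse NIH 3T3 fibroblasts were seeded at 400 cells/well and dosed by 23 nL pin transfer.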
Numbers stand for hits; 0 = inactive; ? = inconclusive; - = no result shown. Only some compounds are listed: those with a hit (about 10% of all), similar ones and a draw of the others. Unless noted, calls come from the whole dose curve; as a rule, active = well fitted curve in the direction sought with a large enough effect; inconclusive = small, poorly fitted or top-dose-only effect, or another doubt; inactive = no such curve, though single readings can be large; an effect the other way counts as inactive or inconclusive.

SMILES	Luciferase inh	GPT2 inh	HEK293 tox	NPR1 antag	NIH3T3 tox
CN1CCN(Cc2nnc(C(=O)N3CCC[C@@H]3c3ccc(Br)cc3)n2Cc2ccccc2)CC1	0	0	?	0	?
COc1ccc(Nc2nccc3c(=O)cc(N4CCOCC4)oc23)cn1	0	?	0	0	89µM
O=C(Cc1c[nH]c2ncc(-c3ccccc3)cc12)NCCN1CCOCC1	0	0	0	0	?
Cc1cccc([S+](=O)([O-])N2CCC3(CC2)OCCN(Cc2ccccc2)C3=O)c1	0	0	0	0	?
CC(C)n1cc(CN2CCCN(S(=O)(=O)c3ccccc3)CCC(=O)NCC2)c2ccccc21	0	0	?	0	?
O=C(c1ccc(N2CCC(CO)C2)nc1)N1CCC(N2CCOCC2)CC1 (centres undefined)	0	?	0	0	0
Cc1ccc(-c2ncc(C(=O)Nc3ccc(F)cc3C)c(-c3ccncc3)n2)cc1	0	0	40µM	0	22µM
COc1ccc(CN2Cc3[nH]nc(-c4cnc(OC)nc4)c3CC2=O)cc1	0	0	0	0	8.9µM
Cc1nc(-c2ccccc2)n(CC(=O)Nc2cc(C(F)(F)F)ccc2Cl)c(=O)c1CCO	0	0	?	0	?
COc1cc(SC)ccc1C(=O)N[C@H]1CCN2C(=O)N(c3ccc(Cl)cc3)C(=O)[C@@H]2C1	0	0	0	0	0
O=C(c1ccncc1)N1CCCN(c2ccnc3ccnn23)CC1	-	0	0	-	0
CCOC(=O)C1CCCCN1C(=O)c1oc2c(Cl)cc(C)cc2c1C (centres undefined)	0	0	0	0	0
O=C(NCCc1ccc(Cl)cc1)c1nc2sccn2c1-c1ccc(C(F)(F)F)cc1	-	0	40µM	-	20µM
O=C(c1cc(-c2cccc(C(F)(F)F)c2)c2nncn2n1)N1CCC(c2ccccc2)CC1	-	0	25µM	-	?
Cc1noc(-c2ccc3c(c2)OCO3)c1C(=O)NCCc1cccc(Cl)c1	0	0	?	0	?
Cn1c(=O)n([C@H]2CCCN(C(=O)CCc3nc(-c4ccccc4)no3)C2)c2ncccc21	-	0	?	-	0
COc1ccccc1-c1[nH]nc2ncc(-c3ccccc3F)nc12	0	0	?	0	35µM
CC(=O)NCCNC[C@@H]1C=C(C)[C@H](Cc2nnc(-c3ccc(C)cc3)o2)C[C@H]1C(C)C	0	0	56µM	0	40µM
O=C(C1CCCN1C(=O)Nc1ccccc1)N1CCC(N2Cc3ccccc3C2=O)CC1 (centres undefined)	-	0	0	-	0
Cc1ccc(-c2cnc([C@@H]3COCCN3Cc3cn(C)c4ccccc34)[nH]2)cc1	0	0	56.2µM	?	?
Cc1c(CN2CCCC(C(=O)Nc3cccc(-c4cc5ccccc5[nH]4)c3)C2)cnn1C (centres undefined)	0	0	20µM	0	8.9µM
O=C(NCc1cccnc1)c1ccc(N2CC3CC(C2)[C@H]2CCCC(=O)N2C3)nc1 (some centres undefined)	0	0	0	0	5µM
COc1ccc(Cl)cc1-c1ccc2c(c1)C(=O)N1C[C@@H](NS(=O)(=O)c3ccc(F)cc3)C[C@H]1C(=O)N2	0	0	35µM	0	?
Cc1ccc(CCNC(=O)c2ccc(Cn3ccn4nc5c(c4c3=O)CCCC5)cc2)cc1	0	0	?	?	?
Cc1cc(C)cc(-c2ccc(CN3CCCC3C(=O)N3CCCC(C)C3)cc2)c1 (centres undefined)	-	0	35µM	-	?
SMILES	Luciferase inh	GPT2 inh	HEK293 tox	NPR1 antag	NIH3T3 tox
O=C(NCCn1ccn2nc(-c3ccc(F)cc3)cc2c1=O)c1ccsc1	0	0	?	0	0
Cc1nnc2ccc(N3CCN(C(=O)c4ccccc4Cl)CC3)nn12	-	-	0	-	?
COc1ccccc1-c1cc(C(=O)NCc2c(C)cc(C)[nH]c2=O)c2c(c1)N(C)CCO2	0	0	89µM	0	?
O=C(Cc1ccc(Cl)cc1)N1CCN(C(=O)c2nc3cccnc3n(C3CC3)c2=O)CC1	-	0	0	-	0
O=C(C1CCN([S+](=O)([O-])c2cccc(C(F)(F)F)c2)CC1)N1CCC(N2CCOCC2=O)CC1	-	?	?	-	0
COc1ccccc1CCNC(=O)C1CC(c2ccccc2)CN(C(=O)C2CC2)C1 (centres undefined)	0	0	32µM	0	?
O=C(CCc1ccnc(N2CCOCC2)c1)Nc1ccc2c(c1)OCO2	35µM	0	0	0	0
O=C(NC1CCCC1)N1c2ccccc2CC1c1nc(C2CC2)no1 (centres undefined)	20µM	0	?	?	?
O=C(CNC(=O)c1cccc(-c2ccc(C(F)(F)F)cc2)c1)NCc1ccccc1	-	0	?	-	?
O=C(NC[C@H]1O[C@H](Cc2cc(-c3ccc(F)cc3)on2)CC[C@@H]1O)c1ccc(F)cc1	40µM	?	?	16µM	?
CCC(=O)N1CCCCCCN(C)C(=O)[C@@H]2CCC[C@@H]21	0	0	0	0	0
CCn1cc(-c2ccccc2)cc1C(=O)O	0	0	0	0	0
O=C1[C@@H]2C[C@@H](CN2C2CCOCC2)Oc2ccccc2N1Cc1ccc(OC(F)(F)F)cc1	0	0	?	0	?
CC1=C[C@@H](CNC(=O)COCC(=O)O)[C@H](C(C)C)C[C@H]1Cc1nc2ccc(C)cc2[nH]1	0	0	0	0	0
O=C(NC1CCN(c2nccc(Nc3ccccc3Cl)n2)CC1)c1ccccc1Cl	-	0	39.8µM	-	?
O=C(NC1CCN(c2ccc3nnc(-c4ccccc4)n3n2)C1)c1ccccc1Cl (centres undefined)	-	-	35µM	-	32µM
CCOCC(=O)N1CCN(c2nnnn2-c2ccccc2)CC(O)C1 (centres undefined)	0	0	0	0	0
CC(C)Cn1c(=O)c(C(=O)N2CCOCC2)nc2cccnc21	-	0	0	-	0
CC1(C)[C@H](Cc2cc(CN3CCCCC3)on2)C[C@@H]1NC(=O)c1ccco1	0	0	?	0	?
Cc1ccc(Nc2ccnc(N3CCC(N[S+](=O)([O-])c4ccc(C)cc4)CC3)n2)cc1	-	0	?	-	32µM
Cc1ccc(-c2cn3cc(C(=O)NCC4CCCCC4)nc3s2)cc1	-	0	0	-	0
O=C(c1cc2ccccc2[nH]1)N1CCC2(C1)NC(=O)N(Cc1ccc(Cl)cc1)C2=O (centres undefined)	?	0	35µM	0	?
O=C(NCc1ccc(F)cc1F)c1ccc(N2CC3CC(C2)[C@H]2CCCC(=O)N2C3)nc1 (some centres undefined)	0	0	0	0	28µM
Cc1nc2ccc(C(=O)NCc3cccnc3Oc3ccccc3C)cc2[nH]1	0	0	?	0	50µM
Cc1nc2c(OCC(=O)c3ccccc3)cccn2c(=O)c1-c1cc(C)n(-c2ccc(Cl)cc2)n1	28µM	0	?	0	?
COc1ccc(F)cc1-c1ccc(CN2CCC(N[S+](=O)([O-])c3cccs3)C2)cc1 (centres undefined)	-	-	40µM	-	?
COc1ccc2c(c1)C(COCc1ccccc1)=CC(C)(C)CO2	-	-	?	-	0
Cc1ccc(NC(=O)N2CCc3c(c4ccccc4n3CC3CC3)C2)cc1	14.1µM	0	?	0	25.1µM
